# High-throughput results deposited in PubChem BioAssay by several laboratories.
# CSC inhib: cancer stem cell inhibition | cancer stem cell-like cells viability, luminescence | inhibition, % at 7.5 µM | actives 1.1% (n = 300,000) | AID 2717; in the data active = inhibition above about 75%; inconclusive = no clear call, values can overlap the other calls; tested in HMLE shEcad cells
# PP1 inh: blocks human PP1-alpha phosphatase, a PP5 counter-screen. purified PP1alpha, OMFP fluorescence. P62136. inhibition, % at 6.7 µM. actives 0.9% (n = 320,000). AID 2235;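 active = inhibition above the mean inhibition of all tested compounds plus 3 SD, computed separately for each screening campaign, cut at about 15% in these data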
# Target sequence (P62136 whole entry, looked up): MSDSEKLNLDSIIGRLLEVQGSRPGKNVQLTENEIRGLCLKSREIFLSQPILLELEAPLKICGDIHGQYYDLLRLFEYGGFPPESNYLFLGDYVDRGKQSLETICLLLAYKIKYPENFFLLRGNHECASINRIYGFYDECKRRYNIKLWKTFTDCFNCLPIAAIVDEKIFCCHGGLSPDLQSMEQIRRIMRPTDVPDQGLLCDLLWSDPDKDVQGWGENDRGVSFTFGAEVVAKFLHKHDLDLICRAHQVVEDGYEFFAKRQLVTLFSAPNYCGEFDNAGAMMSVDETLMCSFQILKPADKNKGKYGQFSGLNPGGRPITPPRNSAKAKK
# Calb FLC: affects C. albicans growth with fluconazole. C. albicans CaCi-2 (fluconazole-resistant clinical isolate) + fluconazole, Alamar Blue growth, 48 h. actives 0.57% (n = 300,000). growth inhibition, % (no concentration beside the values);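 active = growth inhibition above about 58% in most replicates, limit read from the data, passing the limit was not always enough; inconclusive = exactly half the replicates above a set limit; inactive = most replicates below a set limit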;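 note: all wells also contain fluconazole at 8 µg/ml as a sub-toxic cotreatment; 0% = median of DMSO wells and 100% = median of geldanamycin control wells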
# ALR inh: human ALR oxidase inhibition via reduced H2O2. P55789. purified ALR, DTT oxidation, H2O2 HRP-luminol luminescence. inhibition, % (concentration not given with the values). actives 3.8% (n = 290,000). AID 485317;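 active = mean replicate inhibition above about 79%, with every replicate also reaching it, limit read from the data; inconclusive = only one of the two criteria met; inactive = mean below limit and not every replicate reaching it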
# Target sequence (P55789 whole entry, looked up): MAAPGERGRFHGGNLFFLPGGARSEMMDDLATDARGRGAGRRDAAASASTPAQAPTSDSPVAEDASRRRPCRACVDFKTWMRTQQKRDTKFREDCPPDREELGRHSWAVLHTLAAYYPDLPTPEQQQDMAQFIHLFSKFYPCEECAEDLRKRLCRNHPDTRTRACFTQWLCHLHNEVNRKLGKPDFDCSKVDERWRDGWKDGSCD
# PP5 primary: inhibitors of human protein phosphatase 5 (PP5). purified PP5c, OMFP substrate fluorescence. inhibition, % at 6.7 µM. actives 0.18% (n = 320,000);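 active = inhibition above the campaign's mean inhibition across all tested compounds plus 3 SD, cut at about 9.5% in these data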;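 note: 0% = DMSO only and 100% = 100 µM cantharidin control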
# The depositor's hits bear a star; ? = inconclusive; · = no result given; + = active, no number. The list is not random: actives were taken first. Their share in the collection is about 5.4%.
SMILES,CSC inhib,PP1 inh,Calb FLC,ALR inh,PP5 primary
N#CC1=C(SCC(=O)NCc2ccccc2)NC(=O)CC1c1ccco1 (stereo not drawn),-3,0,-4,-21,1
Cc1nn(-c2ccccc2)c(C)c1/C=N/NC(=O)c1cc(C23CC4CC(CC(C4)C2)C3)[nH]n1,97*,0,32,·,3
COCCNC(=O)/C(C#N)=C/c1cc(C)n(C2CCCCC2)c1C,12,-5,-1,0,0
N#C/C(=C\c1cc([N+](=O)[O-])c(N2CCCCC2)cc1N1CCCCC1)c1nn(-c2ccccc2)c(N)c1C#N,-4,-5,-3,-10,0
Cc1cc(NC(=O)c2ccc(Cl)cc2)n(-c2ccccc2)n1,·,0,-5,·,1
O=c1cc(C(F)(F)F)[nH]c2c(OC(F)(F)F)cccc12,79*,-2,0,-2,-2
O=C(c1ccc(CSc2ccccc2)cc1)N1CCN(c2ccccc2)CC1,+,6,-5,-19,4
Cc1cccc(NC(=S)NNC(=O)c2cccc([N+](=O)[O-])c2)c1,·,7,-2,68,1
CCCCCc1ccc(OCCOCCn2c[n+](C)c3ccccc32)c(CCCCC)c1,·,·,104*,·,·
CCOC(=O)c1[nH]c2ccc(F)cc2c1N=C(C)N(CC)CC,-13,0,3,80*,4
COC(=O)c1ccccc1NC(=O)CSc1nc(O)cc(=O)n1C1CCCC1,-1,0,3,98*,2
NC(=O)c1ccc(SCC(=O)OCC(=O)NC2CCCCCCC2)c([N+](=O)[O-])c1,-5,0,·,·,2
CC(=O)c1ccc(OCC(=O)OC(C)C(=O)NC2CCCCC2)cc1 (stereo not drawn),·,-2,·,-1,4
Cc1ccc(-c2cc(-c3n[nH]c(=S)o3)c3ccccc3n2)cc1,57,4,-3,98*,1
N#C/C(=C\c1c[nH]c2ccc(Br)cc12)c1ccccn1,79*,6,11,-12,5
CCOc1ccc(C(=O)Nc2cc3c(cc2N2CCCC2)n(CC)c(=O)n3CC)cc1OCC,3,-1,-4,52,0
CCOC(=O)C1CCCN(S(=O)(=O)c2ccc3c4c2CC(=O)N4CC(C)S3)C1 (stereo not drawn),21,0,-9,-9,0
N#CCSc1nc2c(c(=O)n1Cc1ccco1)C1(CCCC1)Cc1ccccc1-2,83*,12,3,0,2
CSc1ccc(NC(=O)Nc2ccc(C(=O)NCC(=O)O)cc2)cc1,-6,·,3,98*,·
COc1cc2c(cc1OC)-c1cc(Nc3ccc(N(C)C)cc3)nc(=O)n1CC2,5,1,6,99*,-1
O=[N+]([O-])c1ccc(Nc2ccc(N3CCOCC3)cc2)c([N+](=O)[O-])c1,3,1,-5,99*,3
COc1cc(OC)cc(C(=O)Oc2c(CN3CCOCC3)cc(Cl)c3cccnc23)c1,33,14,113*,1,1
COC(=O)COc1cccc(NC(=O)c2cc(OC)cc(OC)c2)c1,-5,0,7,-7,-1
O=[n+]1cc(-c2ccc(Cl)cc2)n([O-])c2c1CCC2,-3,-5,1,-18,-2
CN(C)c1ccc(NC(=O)c2cn(-c3ccccc3)nc2-c2cccs2)cc1,-3,1,13,6,3
SMILES,CSC inhib,PP1 inh,Calb FLC,ALR inh,PP5 primary
O=C(Nc1ccc(Nc2ccccc2)cc1)c1ccccc1F,46,2,-4,99*,4
O=C(N/N=C/c1cccnc1)c1cccc(N2CCCC2=O)c1,-5,-1,23,-10,1
Cc1cccc(Cc2nnc(CCC(=O)N3CCCCC3c3nccs3)o2)c1 (stereo not drawn),11,-1,100*,2,3
CCOc1ccc(NC(=S)N(CCN2CCOCC2)Cc2ccc3c(c2)CCCN3CC)cc1,6,1,5,·,-2
COC(=O)CCC(=O)OC1(C)C(=O)C=C2C=C(C3CC3)N(CC(C)C)C=C2C1=O (stereo not drawn),·,·,-21,·,·
COc1ccc(OC)c(S(=O)(=O)NNC(=S)Nc2ccc3c(c2)OCO3)c1,-7,-2,13,94*,-2
O=C(Nc1nnc(-c2ccc3c(c2)CCCC3)o1)c1c(F)cccc1F,22,7,?,95*,1
CCCN(Cc1cc2ccc(C)cc2[nH]c1=O)C(=O)c1cccnc1,-2,0,-3,-7,1
CC(C)CN=C(NS(=O)(=O)c1ccccc1)C(Cl)(Cl)Cl,147*,-3,-2,15,-2
COc1ccc(S(=O)(=O)Nc2c(C(=O)O)[nH]c3ccccc23)cc1OC,5,1,-7,10,-1
CCOc1ccc2nc(NC(=O)CS(=O)(=O)c3ccccc3)sc2c1,4,-1,0,-22,2
O=C(O)/C(CC(=O)c1ccc(Cl)cc1)=N/Nc1ccc([N+](=O)[O-])cc1[N+](=O)[O-],10,13,-5,98*,3
COc1ccc(CSc2nnc(C)n2N)cc1[N+](=O)[O-],-5,-5,4,-4,2
Cc1cccc(C)c1Nc1c(-c2ccsc2)nc2ncccn12,-24,0,-10,98*,2
Cc1cccc2c(C(=O)N3CCN(C(=O)c4ccco4)CC3)cc(-c3cccc(Br)c3)nc12,16,11,16,4,3
COc1ccc(NC(=O)C2=CN3CCS(=O)(=O)N=C3C=C2)c(OC)c1,-9,-1,·,-14,0
CCS(=O)(=O)N1CCCC(c2nc(-c3cccc(OC)c3)no2)C1 (stereo not drawn),0,-2,21,-5,0
O=S(=O)(c1ccc(Br)cc1)N1CCCC1,-5,-4,3,0,-1
COc1cccc(NC2=C(NCCO)C(=O)c3ccccc3C2=O)c1,4,4,5,87*,3
Cc1ccccc1OCC(=O)NNC(=S)NC(=O)c1ccccc1[N+](=O)[O-],-19,0,47,·,-1
CC(C)CCNCC(=O)NC(c1ccccc1)c1ccccc1,-2,2,115*,·,1
Cc1ccc(-c2cc3nc(-c4ccccc4)cc(N4CCC5(CC4)OCCO5)n3n2)cc1,58,0,-4,-9,2
NS(=O)(=O)c1cccc(NC(=O)CSc2ncnc3ccccc23)c1,0,0,-1,99*,-1
COc1cccc(/C=N/Nc2ccc([N+](=O)[O-])cc2)c1O,36,7,-8,·,3
Cc1csc2nc(O)c(C(=O)NC3CCCCC3)c(=O)n12,-3,0,0,22,-1
CC1(C(=O)O)CCC(C(=O)Nc2ccccc2O)C1(C)C (stereo not drawn),-9,-7,4,86*,-2
